Compounds without any hit were thinned out: in the full panel of roughly 83,000, 20% have a hit.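 Growth was measured after 48 h exposure to one concentration of compound in 96-well plates. Values under 10 count as active.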 A number with no mark means an inactive call. Calls of active or inactive are those of the source.

For one assay, the system named is OVCAR-5 ovarian. The experiment in a line: NCI-60 one-dose screen, 48 h (100 = growth as untreated, 0 = no growth, -100 = all killed). The conditions noted are these: 10 µM unless noted.
For the compound `O=S(=O)(NCCCNc1nccc(-c2[nH]c(-c3ccccc3)nc2-c2ccc(Cl)c(O)c2)n1)c1cccc2ccccc12`, the growth is 67.1%.
Same read-out and setting: as for `Nc1ccccc1NC(=O)c1ccc(NC(=O)C/C=C/c2cccnc2)cc1`, the figure is 29.7%; as for `COc1cc(-c2nc(SCCC(C)C)nc(NNC(=O)c3ccncc3)c2C#N)cc(OC)c1OC`, 61%; as for `O=C(NNc1nc2cc(F)c(F)cc2n2cccc12)c1cnccn1`, 41.2%.

A further assay relates to OVCAR-4 ovarian. The description is as above. The conditions noted are these: 10 µM unless noted.
Consider `CN1CCN(Cc2ccc(NC(=O)c3cncc(C#Cc4cnc5ccc(OCC6(C)COC6)nn45)c3)cc2C(F)(F)F)CC1`, for which the growth is -54.7% (active).
`CC(=O)c1cc(C(=O)c2ccc(Br)cc2)n2cc(C)cc(C)c12`: the growth is 93.4%.
The same measure, in the same setting: as for `COC(=O)C[Se]C(=O)Cc1c(C)n(C(=O)c2ccc(Cl)cc2)c2ccc(OC)cc12`, the figure is 40.6%.
`N#Cc1cccc(CN2CCC3=C(C2)C(=O)N(Cc2ccc(Cl)cc2)C2=NCCCN23)c1`: the growth was 20.8%.
Still for that read-out and setting: as for `C=CCn1c(SCC(=O)Nc2ccc(C(=O)/C=C/c3ccc(C)cc3)cc2)nnc1-c1c[nH]c2ccccc12`, the figure is 81.3%; as for `CCCn1cnc2c(c1=N)C(c1ccc(OC)cc1)c1sc3c(CC)cccc3c1O2` (centres undefined), 71.8%; as for `Cc1ccc(-c2cc3nc(C(Cl)Cl)nc(C)n3n2)cc1`, 118%.
For the compound `CCOC(=O)C(=O)CC(=O)N1C(=S)NC(=O)C1CC(C)C` (centres undefined), the growth was 102%.
Same read-out and setting: as for `COc1ccc(-c2nc(C(Cl)Cl)nc3cc(-c4ccccc4)nn23)cc1`, the figure is -15.3% (active).
Still for that read-out and setting: as for `CNC(=O)c1cc(-c2ccc(NS(=O)(=O)c3ccc(C)cc3)cc2)nc2cccnc12`, the figure is 99.5%.

The values above are taken from PubChem BioAssay (NCI).
